In the antibiotic and cytotoxicity screens of Wong et al. (2023) one finds cytotoxicity call data, which are given here for 37 compounds.

Molecules are shown by their SMILES. The whole screen tested about 39,000 compounds, of which about 1,500 (3.8%) were called active. For the sample, actives were picked, then their nearest neighbours and some compounds at random.

For the assay, the system named is HSkMC (human skeletal muscle cells). Briefly: cytotoxicity call (relative viability < 0.9). As to conditions: 10 µM.
Turning to `CCc1oc2ccccc2c1C(=O)c1cc(Br)c(O)c(Br)c1`, the cytotoxicity call was “inactive”.

On to `Cc1cccc(-n2cc(CN)cn2)c1`, for which the cytotoxicity call was “inactive”.

Consider `Cc1ccc(S[C@]2(C(=O)NC(C)C)CC(=O)N(Cc3ccccc3C(F)(F)F)[C@@H]2c2ccc(CO)cc2)cc1`, for which the cytotoxicity call is “inactive”. Regarding `C[C@H](CO)N1C[C@H](C)[C@H](CN(C)CC2CCOCC2)Oc2ncc(C#CCc3ccccc3)cc2C1=O`, the cytotoxicity call is “inactive”.

For `Cc1ccc(S(=O)(=O)N(C)C[C@@H]2Oc3c(NS(C)(=O)=O)cccc3C(=O)N([C@H](C)CO)C[C@H]2C)cc1`, the cytotoxicity call was “inactive”. Next, `COc1ccc(NC(=O)Nc2cccc3c2O[C@@H](CN(C)C(=O)Nc2cccc4ccccc24)[C@@H](C)CN([C@@H](C)CO)C3=O)cc1`: “inactive”; `O=C(C[C@@H]1C[C@@H]2c3cc(NS(=O)(=O)c4ccc(F)cc4)ccc3O[C@@H]2[C@H](CO)O1)NCc1ccc(Oc2ccccc2)cc1`: “inactive”. Then `C[C@H](CO)N1C[C@H](C)[C@H](CN(C)S(=O)(=O)c2ccc(Cl)cc2)Oc2ccc(NC(=O)Nc3ccc(C(F)(F)F)cc3)cc2C1=O`, with “active”; and `CC(C)c1ccccc1Cc1cc(C(=O)Nc2ccc(S(=O)(=O)c3ccccc3C(C)(C)C)cc2)c(O)c(O)c1O`, with “active”. On to `COCC#Cc1ccc2c(c1)O[C@@H](CN(C)Cc1ccc3c(c1)OCO3)[C@H](C)CN([C@@H](C)CO)S2(=O)=O`, for which the cytotoxicity call is “inactive”.

Consider `C[C@@H]1CCCCO[C@H](CN(C)S(C)(=O)=O)[C@@H](C)CN([C@H](C)CO)C(=O)c2cc(NS(=O)(=O)c3cccs3)ccc2O1`, for which the cytotoxicity call was “inactive”. Then `CO[C@H](CN(C)S(=O)(=O)c1ccc(C)cc1)[C@H](C)CN([C@@H](C)CO)S(=O)(=O)c1cccc(Cl)c1`, with “inactive”. Then `Cc1coc2c1C(=O)C(=O)c1c-2ccc2c1CCCC2(C)C`, with “active”. Next, `C[C@@H]1CN([C@@H](C)CO)C(=O)c2cc(NS(=O)(=O)c3ccc(Cl)cc3)ccc2O[C@@H](C)CCCCO[C@@H]1CN(C)C(=O)Nc1ccc(C(F)(F)F)cc1`: “inactive”; `C[C@@H]1CN([C@@H](C)CO)C(=O)c2cccc(NC(=O)Nc3cccc4ccccc34)c2O[C@H]1CN(C)S(=O)(=O)c1ccccc1`: “inactive”.

Take `CCOC(=O)[C@H]1C/C=C/C[C@H](C(=O)OCC)C(=O)O[C@H]2[C@@H](OC)O[C@H](CO)[C@@H](OC(=O)c3c(OC)cccc3OC)[C@@H]2OC1=O`: the cytotoxicity call is “inactive”.

`C[C@@H]1CN([C@@H](C)CO)S(=O)(=O)c2ccc(-c3cncnc3)cc2O[C@H]1CN(C)C(=O)Cc1ccncc1`: the cytotoxicity call was “inactive”. Next, `C[C@@H]1CN([C@@H](C)CO)C(=O)c2cc(NS(=O)(=O)c3cn(C)cn3)ccc2O[C@H]1CN(C)Cc1ccc(C(=O)O)cc1`: “inactive”. Then `COc1ccc(S(=O)(=O)Nc2ccc3c(c2)C(=O)N([C@H](C)CO)C[C@H](C)[C@H](CN(C)C(=O)Nc2ccccc2)OCCCC[C@H](C)O3)cc1`, with “inactive”; and `C[C@H](CO)N1C[C@H](C)[C@@H](CN(C)Cc2ccc(-c3ccccc3)cc2)Oc2ccc(NC(=O)Cc3cn(C)c4ccccc34)cc2C1=O`, with “inactive”. Then `CC(C)NC(=O)N1Cc2cc(C(=O)NC3Cc4ccccc4C3)nc(-c3cccc(-c4cccnc4)c3)c2[C@@H]1CCO`, with “active”.

As for `COc1ccc(NC(=O)N(C)C[C@H]2OCCCC[C@@H](C)Oc3ccc(NC(=O)NC(C)C)cc3C(=O)N([C@H](C)CO)C[C@@H]2C)cc1`, the cytotoxicity call is “inactive”.

On to `CN1C(=O)CS(=O)(=O)[C@@H]1c1ccccc1`, for which the cytotoxicity call was “inactive”. As to `COc1ccc2c3c([nH]c2c1)[C@@H](CO)N(C[C@]13CCN(CC1)CC1CCCCC1)C(=O)Nc1c(noc1C)C`, the cytotoxicity call was “inactive”. Next, `Cn1c(N)c(C(=O)c2ccco2)c(=O)n(C)c1=O`: “inactive”; `COc1ccc(S(=O)(=O)Nc2ccc3c(c2)C(=O)N([C@@H](C)CO)C[C@@H](C)[C@H](CN(C)C(=O)Nc2ccc(F)cc2)OCCCC[C@@H](C)O3)cc1`: “inactive”.

On to `COc1ccc(CN(C)C[C@@H]2OCCCC[C@H](C)Oc3ccc(NC(=O)NC4CCCCC4)cc3C(=O)N([C@@H](C)CO)C[C@H]2C)cc1`, for which the cytotoxicity call was “inactive”. Next, `C[C@H]1CN([C@@H](C)CO)C(=O)Cc2cc(NC(=O)Nc3cccc4ccccc34)ccc2O[C@@H]1CN(C)C(=O)Nc1ccccc1`: “inactive”; `C[C@@H]1CCCCO[C@H](CN(C)C(=O)c2ccccc2)[C@H](C)CN([C@H](C)CO)C(=O)c2cc(NC(=O)C3CCCCC3)ccc2O1`: “inactive”. With `CN(C)CC(=O)OCC(O)C(O)C(O)C(O)C(=O)[O-].[Na+]` (stereo unspecified), the cytotoxicity call was “inactive”.

With `COc1cc2c(Oc3ccc(NC(=O)C4(C(=O)Nc5ccc(F)cc5)CC4)cc3F)ccnc2cc1OCCCN1CCOCC1`, the cytotoxicity call is “active”. Take `C[C@@H]1CN([C@@H](C)CO)C(=O)Cc2cc(NC(=O)Nc3ccc(C(F)(F)F)cc3)ccc2O[C@H]1CN(C)C(=O)Nc1ccc(F)cc1`: the cytotoxicity call is “inactive”. With `C[C@H]1CN([C@@H](C)CO)S(=O)(=O)c2ccc(C#Cc3ccncc3)cc2O[C@H]1CN(C)S(=O)(=O)c1ccc(F)cc1`, the cytotoxicity call is “inactive”. Next, `C[C@@H]1CN([C@@H](C)CO)C(=O)Cc2cc(NS(=O)(=O)c3ccc(F)cc3)ccc2O[C@H]1CN(C)S(=O)(=O)c1cn(C)cn1`: “inactive”; `OCc1ccccc1-n1cncn1`: “inactive”; `COC[C@@H]1CNN1C(=O)c1cc(C)oc1C`: “inactive”. Next, `C[C@H](O)C#Cc1ccc2c(c1)O[C@H](CN(C)C(=O)Nc1ccccc1)[C@@H](C)CN([C@H](C)CO)S2(=O)=O`: “inactive”.
